{"source": "PubChem BioAssay AID651814", "about": "(National Center for Advancing Translational Sciences (NCATS), 2012)", "note": "Hit rate of the full screen: of about 2,100 compounds, about 590 (28%) were called active. Another 42% or so got no clear call; they are omitted. This is one part of the list. A number with no mark means an inactive call. The call rests on the fitted dose curve; in most records, active means well fitted inhibition curve with a large enough effect; inconclusive means small, poorly fitted or top-dose-only effect; inactive means flat fitted curve, though single readings scatter. Potency means the concentration at half of the fitted maximal effect."}
{"biological_target": "DNA dC->dU-editing enzyme APOBEC-3F (Homo sapiens) (UniProt Q8IUX4)", "sequence (Q8IUX4 whole entry, looked up)": "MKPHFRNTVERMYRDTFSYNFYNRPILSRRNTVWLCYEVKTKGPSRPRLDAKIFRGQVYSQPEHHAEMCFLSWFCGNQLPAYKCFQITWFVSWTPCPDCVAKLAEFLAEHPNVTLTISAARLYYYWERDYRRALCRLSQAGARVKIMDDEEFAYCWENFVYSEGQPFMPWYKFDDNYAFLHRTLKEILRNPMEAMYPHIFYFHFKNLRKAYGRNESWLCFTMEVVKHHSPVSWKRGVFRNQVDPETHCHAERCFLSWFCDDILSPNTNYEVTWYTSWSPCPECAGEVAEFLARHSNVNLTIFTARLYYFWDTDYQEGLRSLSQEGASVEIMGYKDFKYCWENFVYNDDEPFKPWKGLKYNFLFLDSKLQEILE", "assay": "qHTS for inhibitors of Vif-A3F interactions: Cherry picks; further: nearly all actives have a fitted effect of over 70% in size;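 on max response: % of control where 0% means no effect; active compounds raise eYFP fluorescence by blocking Vif-driven A3F loss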", "settings": "HeLa A3F-eYFP + Vif (tagged APOBEC3F with the HIV-1 protein that degrades it), eYFP fluorescence, 24 h", "outline": "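Read-out: yellow fluorescence (ex 488 nm, em 500-530 nm) by laser-scanning cytometer after 24 h compound exposure, several concentrations, at 37 deg C. Cells: HeLa line stably co-expressing Vif and C-terminally eYFP-tagged A3F; MG132 served as positive control.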", "units": {"max response": "%"}}
{"compound": "COc1cc(/C=C2\\SC(=S)N(NC(=O)c3ccc(O)c(OC)c3)C2=O)ccc1O", "max response": -7.15}
{"compound": "Cc1nc(C)c(C(=O)OCC(=O)Nc2ccccc2SCC#N)s1", "Potency": "15.8 µM (active)"}
{"compound": "Fc1ccc(CNc2nc3ccccc3n3nnnc23)cc1", "Potency": "23.1 µM (active)"}
{"compound": "Cc1sc2nc(SCC(=O)N3CCOCC3)[nH]c(=O)c2c1-c1ccccc1", "max response": -2.85}
{"compound": "CCCn1nnc(NC(=S)NC(=O)c2ccccc2OC)n1", "max response": 0.308}
{"compound": "Cc1ccc(Cn2c(SCc3ccc(C(=O)NC4CCCC4)cc3)nc3ccncc32)cc1", "max response": -0.957}
{"compound": "COc1ccc2c(c1)N(C)/C(=C/c1cccc[n+]1C)S2", "Potency": "7.04 µM (active)"}
{"compound": "COc1cc2nc(SCC(=O)NCc3ccco3)n(Cc3ccc(Cl)cc3)c(=O)c2cc1OC", "Potency": "8.2 µM (active)"}
{"compound": "COc1ccc2oc(=Nc3ccccc3)c(-c3nc4ccccc4[nH]3)cc2c1", "max response": -13}
{"compound": "CCOC(=O)C1CCCN(C(=O)c2ccc3nc(-c4cccc(OC)c4)oc3c2)C1", "note": "(centres undefined)", "max response": -18.5}
{"compound": "CC(C)NC(=S)N/N=C/c1sc(N2CCCCC2)nc1-c1cccs1", "Potency": "16.4 µM (active)"}
{"compound": "O=S(=O)(Nc1nc2ccccc2nc1OCC(F)(F)F)c1cccs1", "max response": -0.45}
{"compound": "CN1/C(=C\\C=C2/SC(=S)N(CC(=O)O)C2=O)C(C)(C)c2ccccc21", "max response": -6.86}
{"compound": "CCCSc1nnc(N2C(=O)C(O)=C(C(=O)c3ccco3)C2c2ccccc2F)s1", "note": "(centres undefined)", "max response": -6.1}
{"compound": "Cc1cc(C)c2nc(SCC(=O)N3CC(=O)Nc4ccccc43)c(C#N)cc2c1", "Potency": "3.96 µM (active)"}
{"compound": "CCCOc1cc(N(CC)CC)ccc1/C=C(/C#N)c1nc2ccc(C)cc2[nH]1", "max response": 0.514}
{"compound": "CN1C(=S)N(c2cccnc2)C(=O)/C1=C\\c1ccc(N(C)C)cc1", "Potency": "15.8 µM (active)"}
{"compound": "Cc1cc(C)n(S(=O)(=O)/C=C/c2ccccc2)n1", "max response": -7.92}
{"compound": "Cc1ccc(Cl)cc1NC(=O)Nc1cn(CC(C)C)c(=O)c2ccccc12", "max response": -13.3}
{"compound": "O=[N+]([O-])c1ccc(N2CCN(Cc3ccccc3)CC2)c2c1no[n+]2[O-]", "Potency": "14 µM (active)"}
{"compound": "COCc1ccc(O)c2ncccc12", "max response": 1.62}
{"compound": "CC1(C(=O)NCc2cccs2)Cc2c(-c3ccc(C(N)=O)cc3)ccnc2O1", "note": "(centres undefined)", "max response": -27}
{"compound": "Cc1ccc(-c2csc(NC3OC(=O)c4ccccc43)n2)cc1", "note": "(centres undefined)", "Potency": "14 µM (active)"}
{"compound": "CCCn1c(C2CCCN2c2nc(-c3cccc(Br)c3)cs2)nc2ccccc21", "note": "(centres undefined)", "max response": 2.76}
{"compound": "COc1cc(CNCCSc2nnnn2C)ccc1OCc1c(F)cccc1Cl", "max response": -4.2}
{"compound": "COc1ccc(-c2ccc3c(c2)S(=O)(=O)c2cccc(C(=O)NCCOc4ccccc4)c2C3=O)cc1OC", "Potency": "15.8 µM (active)"}
{"compound": "Cc1sc2ncnc(SCC(=O)NC(C)(C)C)c2c1C", "max response": 0.663}
{"compound": "CN(C)c1ccc(/C=C/c2cc(/C=C/c3ccc(N(C)C)cc3)c3ccccc3n2)cc1", "Potency": "7.31 µM (active)"}
{"compound": "CC(C)OC(=O)c1c2c(n3ccccc13)C(=O)c1ccccc1C2=O", "Potency": "4.61 µM (active)"}
{"compound": "COc1ccc(/C=C/C=C2\\NC(=S)NC2=O)cc1", "max response": -26}
{"compound": "Cc1ccc(-c2cc(NC=O)c3ncc(-c4cnn(C)c4)n3c2)cc1", "Potency": "7.9 µM (active)"}
{"compound": "Cc1ccc(-n2nc3c(SCCN4CCOCC4)nnc(C)c3c2C)cc1", "max response": -16.8}
{"compound": "CC(C)CC(=O)NC(=S)N(Cc1ccccc1)Cc1ccccc1", "max response": -4.2}
{"compound": "CCOC(=O)c1sc2cc([N+](=O)[O-])cc(SCC(C)C)c2c1N", "Potency": "2.06 µM (active)"}
{"compound": "C[n+]1ccc(/C=C/c2c[nH]c3ccccc23)cc1", "Potency": "9.2 µM (active)"}
{"compound": "COc1ccc(NC(=O)c2cccc3ccccc23)cc1", "max response": -30}
{"compound": "CCN(CC)S(=O)(=O)c1cc([N+](=O)[O-])ccc1N=Nc1c(O)[nH]c2ccccc12", "Potency": "16.4 µM (active)"}
{"compound": "COc1cc(/C=C2\\C(=N)N3N=CSC3=NC2=O)cc(Br)c1OC(=O)c1ccco1", "max response": 5.77}
{"compound": "CC(=O)c1cccc(NC(=S)N2c3ccccc3CC2C)c1", "note": "(centres undefined)", "max response": 9.61}
{"compound": "COc1cc(C=C2C(=O)c3ccccc3C2=O)cc(OC)c1OC", "max response": -7.21}
{"compound": "CCCCCCCNc1ccc(/C=C/c2ccnc3ccccc23)cc1", "Potency": "20.6 µM (active)"}
{"compound": "Cc1[nH]c2ccccc2c1/C=C/c1ccc2ccccc2n1", "Potency": "7.31 µM (active)"}
{"compound": "CCCOc1ccc2cc(C(=O)NCc3ccccc3)c(=O)oc2c1", "max response": -1.07}
{"compound": "O=C(CCCCl)Oc1ccc2cc(-c3ccc4ccccc4n3)c(=O)oc2c1", "max response": 3.21}
{"compound": "Cc1ccccc1-n1c(/C=C/c2c(C)n(C)c3ccccc23)nc2ccccc2c1=O", "Potency": "8.2 µM (active)"}
{"compound": "O=c1c(Cl)c2oc3ccccc3nc-2c2ccccc12", "Potency": "18.4 µM (active)"}
{"compound": "CCOc1ccc(Br)cc1C(=O)Nc1ccc(C(=O)NCC(C)C)cc1", "max response": -8.08}
{"compound": "O=C(Nc1ccc(N2CCOCC2)cc1)c1cccc2ccccc12", "max response": -29.2}
{"compound": "COc1ccc(N=Cc2c(O)n(-c3cccc(C)n3)c(=O)c3ccccc23)c(OC)c1", "Potency": "13 µM (active)"}
{"compound": "Cc1ccc(C(=O)NCCn2c(N)c(C#N)c3nc4ccccc4nc32)cc1", "Potency": "23.1 µM (active)"}
{"compound": "Cc1ccc2c(Cl)c(C)c(N3CCCC3)nc2n1", "max response": 1.73}
{"compound": "O=C(Nc1ccccc1OC(=O)c1ccccc1)c1ccccc1", "Potency": "17.7 µM (active)"}
{"compound": "CC(=O)c1cccc(-c2ccnc3c2CC(C(=O)Nc2ccc(Cl)cc2)O3)c1", "note": "(centres undefined)", "max response": -28.2}
{"compound": "COc1cccc(CNCCSc2nnnn2C)c1OCc1ccc(F)cc1", "max response": -0.625}
{"compound": "S=C(NC1CCCCC1)N(CCc1ccccc1)CCc1ccccc1", "max response": -2.16}
{"compound": "Cc1nc(-c2ccc(Cl)cc2)sc1C(=O)NN", "max response": -25}
{"compound": "CCc1cc[n+](-c2nc3ccccc3nc2[N-]S(=O)(=O)c2ccc(Br)s2)cc1", "Potency": "23.1 µM (active)"}
{"compound": "N#Cc1c(C(F)(F)F)cc(-c2cccs2)nc1SCC(=O)Nc1cccc(C(F)(F)F)c1", "Potency": "18.4 µM (active)"}
{"compound": "CCOC(=O)c1ccc(NC(=O)CSc2nc(-c3ccc(OC)cc3)cc(C(F)(F)F)c2C#N)cc1", "Potency": "18.4 µM (active)"}
{"compound": "CCSc1nnc(-c2sc3nnc(-c4ccccc4)c(-c4ccccc4)c3c2N)o1", "Potency": "16.4 µM (active)"}
{"compound": "Nc1ccc(/C=C/c2cc(Cl)nc3ccccc23)cc1", "Potency": "18.4 µM (active)"}
{"compound": "O=C(Cn1cnc2c(cnn2-c2ccc(F)cc2)c1=O)NCc1ccco1", "max response": -25.6}
{"compound": "COc1cc(/C=C2\\SC(=Nc3cccnc3)NC2=O)cc(OC)c1OC", "max response": -8.17}
{"compound": "O=C(Nc1nnc(-c2ccc3c(c2)CCCC3)o1)c1c(F)cccc1F", "max response": 0.764}
{"compound": "C(=Cc1c[nH]c2ccccc12)c1ccc2ccccc2n1", "Potency": "23.1 µM (active)"}
{"compound": "CC1=CC(C)(C)NC(=S)N1c1ccc2ccccc2c1", "max response": 1.72}
{"compound": "COC(=O)c1cnc(Nc2cc(C)ccc2OC)c2ccccc12", "max response": -22}
{"compound": "O=[N+]([O-])c1cc(Cl)c2cccnc2c1O", "max response": 3.56}
{"compound": "Oc1sc(C=Nc2ccccc2)c2ccccc12", "Potency": "20.6 µM (active)"}
{"compound": "Cn1cc(/C=C/c2ccc3ccccc3n2)c2ccccc21", "Potency": "20.6 µM (active)"}
{"compound": "COc1ccc(OC)c2sc(NC(=O)CCS(=O)(=O)c3ccccc3)nc12", "max response": -17.2}
{"compound": "Cc1ccc2nc(/C(C#N)=C/c3ccc(-c4ccc(C(=O)OC(C)C)cc4)o3)[nH]c2c1", "Potency": "2.06 µM (active)"}
{"compound": "CC(=O)Nc1ccc2c(c1)Cc1ccc(Cl)cc1-2", "max response": -9.88}
{"compound": "CC(=O)/C(=C\\N(C)C)Sc1ccc(Cl)cc1", "max response": 1.31}
{"compound": "COC(=O)c1ccc(NC(=O)CC2Nc3cc(C)c(C)cc3NC2=O)cc1", "note": "(centres undefined)", "Potency": "6.51 µM (active)"}
{"compound": "Cc1sc2ncn(CC(=O)NCc3ccccc3)c(=O)c2c1C", "max response": -23.3}
{"compound": "COc1ccccc1/C=C/C=N/n1c(-c2ccc(C)cc2)n[nH]c1=S", "max response": -22}
{"compound": "CCOC(=O)c1ccc(NC(=O)CSc2nc(-c3ccc(F)cc3)cc(C(F)(F)F)c2C#N)cc1", "Potency": "18.4 µM (active)"}
{"compound": "Cc1cccc(-c2noc(-c3ccc(NCc4ccco4)c([N+](=O)[O-])c3)n2)c1", "Potency": "14.6 µM (active)"}
{"compound": "CC(=O)c1cccc(NC(=O)/C=C/c2ccc([N+](=O)[O-])s2)c1", "Potency": "5.17 µM (active)"}
{"compound": "CCN1CCc2c(sc(-n3cccc3)c2C(C)NC(=O)Nc2ccc(C(=O)OC)cc2)C1", "note": "(centres undefined)", "max response": 0.47}
{"compound": "COCCCNC(=S)N/N=C/c1ccc(OC)cc1", "max response": -0.494}
{"compound": "S=C(NCc1ccco1)Nc1ccc(Cl)cn1", "max response": -0.0392}
{"compound": "CN(C)c1ccc(Nc2nc3ccccc3n3nnnc23)cc1", "max response": -2.05}
{"compound": "C=C1C(=O)O[C@@H]2[C@H]1[C@@H](OC(=O)/C(C)=C/C)C/C(C)=C\\C(=O)/C=C(\\C)[C@@H]2O", "max response": -29.6}
{"compound": "CC(=O)Nc1cccc(-c2ccnc3c2CC(C(=O)Nc2ccc(Cl)cc2)O3)c1", "note": "(centres undefined)", "max response": -18.1}
{"compound": "COc1ccc(-c2cc(NC=O)c3ncc(-c4ccc(OC)c(OC)c4)n3c2)cc1OC", "Potency": "7.04 µM (active)"}
{"compound": "Cc1ccc2nc(-c3ccccn3)c(NC3CCCC3)n2c1", "max response": -1.86}
{"compound": "COc1ccc(C(=O)C(C)[n+]2ccc(C)c3ccccc32)cc1[N+](=O)[O-]", "note": "(centres undefined)", "max response": 1.15}
